Measurements reported in the supplement of paper PMC8975748.
Where a name gives a salt, the structure may show the parent alone. ± gives the standard deviation of the averaged measurements.

Experiments:
[1] = test system: Saccharomyces cerevisiae BY4741 SeMeCo community; test: mean cell size (pixel area) (pixels); higher = larger cells; conditions: 10 µM; 24 h; SM minimal medium
How it was run: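 Drug was acoustically predosed into 384-well plates to a final 10 µM in SM medium, and each well received 70 µl of Saccharomyces cerevisiae BY4741 diluted to OD600 = 0.3 from an overnight preculture at OD600 = 1.0. This four-plasmid fluorescent community carries one fluorescent marker per plasmid, and each plasmid complements one auxotrophy. After 24 h, the cells were fixed with paraformaldehyde and imaged by automated confocal microscopy, and Harmony analysis yielded mean cell pixel area per well. Each value is averaged over 3 replicates. Same SeMeCo high-content imaging drug screen: Selleck FDA-approved drugs at 10 µM, 24 h in SM medium, 384-well plates, 3 replicates.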

[2] = test system: Saccharomyces cerevisiae BY4741 SeMeCo community; test: z-score of prototroph abundance vs DMSO median; higher = larger share of this subpopulation than in DMSO controls; conditions: 10 µM; 24 h; SM minimal medium; subpopulation (auxotrophy): Prototroph
How it was run: (§1)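 A Saccharomyces cerevisiae BY4741 community carried four plasmids, each restoring one auxotrophy and encoding a distinct fluorescent protein. It was pre-grown overnight to OD600 1.0, diluted to 0.3, and 70 µl was added to 384-well plates acoustically predosed with library drugs (10 µM final), then grown 24 h in minimal SM medium. Cells were paraformaldehyde-fixed and imaged by automated confocal microscopy, with single-auxotroph fluorescent strains setting thresholds and autofluorescence correction. Each subpopulation's abundance was scored as a z-score against the vehicle-well median.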

[3] = test system: Saccharomyces cerevisiae BY4741 SeMeCo community; test: z-score of subpopulation abundance vs DMSO median, subpopulation auxotrophic for L; higher = larger share of this subpopulation than in DMSO controls; conditions: 10 µM; 24 h; SM minimal medium; subpopulation (auxotrophy): L
How it was run: as §1

[4] = test system: Saccharomyces cerevisiae BY4741 SeMeCo community; test: z-score of subpopulation abundance vs DMSO median, subpopulation auxotrophic for U; higher = larger share of this subpopulation than in DMSO controls; conditions: 10 µM; 24 h; SM minimal medium; subpopulation (auxotrophy): U
How it was run: as §1

[5] = test system: Saccharomyces cerevisiae BY4741 SeMeCo community; test: z-score of subpopulation abundance vs DMSO median, subpopulation auxotrophic for H; higher = larger share of this subpopulation than in DMSO controls; conditions: 10 µM; 24 h; SM minimal medium; subpopulation (auxotrophy): H
How it was run: as §1

[6] = test system: Saccharomyces cerevisiae BY4741 SeMeCo community; test: z-score of subpopulation abundance vs DMSO median, subpopulation auxotrophic for LU; higher = larger share of this subpopulation than in DMSO controls; conditions: 10 µM; 24 h; SM minimal medium; subpopulation (auxotrophy): LU
How it was run: as §1

[7] = test system: Saccharomyces cerevisiae BY4741 SeMeCo community; test: z-score of subpopulation abundance vs DMSO median, subpopulation auxotrophic for LM; higher = larger share of this subpopulation than in DMSO controls; conditions: 10 µM; 24 h; SM minimal medium; subpopulation (auxotrophy): LM
How it was run: as §1

[8] = test system: Saccharomyces cerevisiae BY4741 SeMeCo community; test: z-score of subpopulation abundance vs DMSO median, subpopulation auxotrophic for HM; higher = larger share of this subpopulation than in DMSO controls; conditions: 10 µM; 24 h; SM minimal medium; subpopulation (auxotrophy): HM
How it was run: as §1

[9] = test system: Saccharomyces cerevisiae BY4741 SeMeCo community; test: z-score of subpopulation abundance vs DMSO median, subpopulation auxotrophic for HU; higher = larger share of this subpopulation than in DMSO controls; conditions: 10 µM; 24 h; SM minimal medium; subpopulation (auxotrophy): HU
How it was run: as §1

[10] = test system: Saccharomyces cerevisiae BY4741 SeMeCo community; test: z-score of subpopulation abundance vs DMSO median, subpopulation auxotrophic for UM; higher = larger share of this subpopulation than in DMSO controls; conditions: 10 µM; 24 h; SM minimal medium; subpopulation (auxotrophy): UM
How it was run: as §1

[11] = test system: Saccharomyces cerevisiae BY4741 SeMeCo community; test: z-score of subpopulation abundance vs DMSO median, subpopulation auxotrophic for HL; higher = larger share of this subpopulation than in DMSO controls; conditions: 10 µM; 24 h; SM minimal medium; subpopulation (auxotrophy): HL
How it was run: as §1

[12] = test system: Saccharomyces cerevisiae BY4741 SeMeCo community; test: z-score of subpopulation abundance vs DMSO median, subpopulation auxotrophic for HLU; higher = larger share of this subpopulation than in DMSO controls; conditions: 10 µM; 24 h; SM minimal medium; subpopulation (auxotrophy): HLU
How it was run: as §1

[13] = test system: Saccharomyces cerevisiae BY4741 SeMeCo community; test: z-score of subpopulation abundance vs DMSO median, subpopulation auxotrophic for HUM; higher = larger share of this subpopulation than in DMSO controls; conditions: 10 µM; 24 h; SM minimal medium; subpopulation (auxotrophy): HUM
How it was run: as §1

[14] = test system: Saccharomyces cerevisiae BY4741 SeMeCo community; test: z-score of subpopulation abundance vs DMSO median, subpopulation auxotrophic for LUM; higher = larger share of this subpopulation than in DMSO controls; conditions: 10 µM; 24 h; SM minimal medium; subpopulation (auxotrophy): LUM
How it was run: as §1

[15] = test system: Saccharomyces cerevisiae BY4741 SeMeCo community; test: z-score of subpopulation abundance vs DMSO median, subpopulation auxotrophic for HLUM; higher = larger share of this subpopulation than in DMSO controls; conditions: 10 µM; 24 h; SM minimal medium; subpopulation (auxotrophy): HLUM
How it was run: as §1

[16] = test system: Saccharomyces cerevisiae BY4741 SeMeCo community; test: z-score of subpopulation abundance vs DMSO median, subpopulation auxotrophic for HLM; higher = larger share of this subpopulation than in DMSO controls; conditions: 10 µM; 24 h; SM minimal medium; subpopulation (auxotrophy): HLM
How it was run: as §1

Row | Structure (SMILES) | mean cell size [1] | z-score of prototroph abundance [2] | z-score of subpopulation abundance [3] | z-score of subpopulation abundance [4] | z-score of subpopulation abundance [5] | z-score of subpopulation abundance [6] | z-score of subpopulation abundance [7] | z-score of subpopulation abundance [8] | z-score of subpopulation abundance [9] | z-score of subpopulation abundance [10] | z-score of subpopulation abundance [11] | z-score of subpopulation abundance [12] | z-score of subpopulation abundance [13] | z-score of subpopulation abundance [14] | z-score of subpopulation abundance [15] | z-score of subpopulation abundance [16]
1 | CCN(CC)C(=O)[C@@]1(c2ccccc2)C[C@H]1CN [Levomilnacipran Hydrochloride] | 12.1 ± 0.27 | -0.02 | -1.78 | 1.27 | -0.22 | -0.02 | -1.21 | -0.69 | 1.07 | 0.93 | -0.6 | -0.95 | -0.17 | -0.59 |  | 
2 | CCCN1C[C@H](C)[C@@H](O)[C@](C)(O)[C@@H](CC)OC(=O)[C@H](C)[C@@H](O[C@H]2C[C@@](C)(OC)[C@@H](O)[C@H](C)O2)[C@H](C)[C@@H](O[C@@H]2O[C@H](C)C[C@H](N(C)C)[C@H]2O)[C@](C)(O)C[C@H]1C [Gamithromycin] | 12.3 ± 0.13 | -0.29 | 0.42 |  | 2.25 | -0.16 | 0.13 | 0.24 | -0.26 | -0.02 | 0.97 | 0.75 | 0.28 | -0.04 | -0.18 | 
3 | CC1(C)[C@H](C(=O)O)N2C(=O)C[C@H]2S1(=O)=O [Sulbactam sodium] |  | -0.92 | -0.23 | 1.59 | -0.33 | 0.63 | -0.08 | 0.23 | 1.1 |  | 0.14 | 0.64 | 1.25 | 0.21 | 0.51 | 
4 | O=C(C1CCCCC1)N1CC(=O)N2CCc3ccccc3C2C1 (stereo not drawn) [Praziquantel] | 12.39 ± 0.1 | -0.09 |  | 0.5 | -0.1 | 0.75 | 0.34 | -0.5 | -0.36 |  |  | 0.47 | -0.37 | 0.43 | 0.11 | -1.06
5 | Clc1ccc(CSC(Cn2ccnc2)c2ccc(Cl)cc2Cl)cc1 (stereo not drawn) [Sulconazole Nitrate] | 12.1 ± 0.16 | -9.61 |  | 1.17 | 22 | -2.59 | -2.53 | 2.74 | 14.1 |  | 11 | 7.54 | 6.12 | 0.84 | 10.5 | 24.7
6 | Nc1ccc(S(=O)(=O)Nc2ncccn2)cc1 [Sulfadiazine] |  | 0.05 |  | -0.28 | -0.65 | 0.22 | -0.04 | -0.44 | -0.2 | -0.04 | -0.65 | 0.31 | -0.05 | 0.42 | 1.03 | 
7 | CCc1nn(CCCN2CCN(c3cccc(Cl)c3)CC2)c(=O)n1CCOc1ccccc1 [Nefazodone hydrochloride] | 12.38 ± 0.1 |  | 0.67 | -0.01 | 2.06 | 0.49 | -0.3 | 0.55 | 0.21 |  | 0.71 | 0.16 | -0.23 | 0.49 | 0.44 | 
8 | O=C(Nc1cc(Cl)cc(Cl)c1O)c1c(O)c(Cl)cc(Cl)c1Cl [Oxyclozanide] | 12.2 ± 0.31 | 2.11 | -0.21 | -0.91 | -2.53 | -0.32 | -0.51 | -2.11 | -1.36 | -1.83 | 1.03 | -0.55 |  |  | 2.05 | 0.96
